Only some compounds are listed: those with a hit (about 12% of all), similar ones and a draw of the others.
OTUD3 inh: human OTUD3 deubiquitinase inhibition. inhibition, % at 25 µM. purified OTUD3, Ub-rhodamine fluorescence, 2 h. AID 1645858. 47,000 tested, 0.7% active
Target sequence (Q5T2D3 whole entry, looked up): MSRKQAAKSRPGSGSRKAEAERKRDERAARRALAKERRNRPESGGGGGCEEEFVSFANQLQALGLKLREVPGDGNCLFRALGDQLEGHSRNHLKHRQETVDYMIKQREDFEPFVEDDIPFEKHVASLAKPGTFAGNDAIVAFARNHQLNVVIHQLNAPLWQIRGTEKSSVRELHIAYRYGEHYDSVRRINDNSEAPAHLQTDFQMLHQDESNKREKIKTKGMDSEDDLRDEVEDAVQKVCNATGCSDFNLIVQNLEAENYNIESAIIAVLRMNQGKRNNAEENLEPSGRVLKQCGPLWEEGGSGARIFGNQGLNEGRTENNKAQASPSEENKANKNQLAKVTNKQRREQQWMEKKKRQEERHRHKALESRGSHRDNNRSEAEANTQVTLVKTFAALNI
USP30 inh: human USP30 deubiquitinase inhibition; 47,000 tested, 5.3% active; Q70CQ3; AID 1645860; purified USP30, Ub-rhodamine cleavage fluorescence; inhibition, % at 25 µM
USP28 block: blocks human USP28 ubiquitin-rhodamine cleavage. Q96RU2. purified USP28, Ub-rhodamine cleavage fluorescence, 30 min. inhibition, % at 25 µM. 47,000 tested, 3% active. AID 1645857
USP17 block: blocks human USP17 ubiquitin-rhodamine cleavage; purified USP17, Ub-rhodamine cleavage fluorescence, 3 h; inhibition, % at 50 µM; 47,000 tested, 6.5% active; AID 1645855
Numbers without * were called inactive; / = no result shown. Cut-off read from the data, not from the text of the source: active = inhibition above about 30%; inactive = the rest.

SMILES	OTUD3 inh	USP30 inh	USP28 block	USP17 block
COc1ccccc1CNc1ccc(S(=O)(=O)Nc2ccccc2)cc1[N+](=O)[O-]	0	4	13	0
Cc1ccnc(NC(=O)c2ccn(COc3ccccc3Cl)n2)c1	-1	32*	16	18
Cc1nc(C2CCCCN2C(=O)c2ccccc2)nc2c1CCC(=O)N2Cc1ccccn1 (stereo not drawn)	7	12	1	3
COc1ccc(Cl)c2sc(N3CCN(C(=O)c4ccn(C)n4)CC3)nc12	6	-34	11	47*
Cc1noc(-c2cc3c(ccc4ccccc43)oc2=O)n1	10	-16	13	42*
Cc1cc(-c2cnc(N3CCCC3)nc2[C@H]2CCCO2)on1	-8	-19	-7	-8
O=C(NC(Cc1ccccc1)c1nc2ccccc2[nH]1)C1CC1 (stereo not drawn)	5	1	11	54*
COc1ccc(S(=O)(=O)NCc2ccc(C(=O)N3CCN(c4ccccn4)CC3)cc2)cc1	6	11	3	6
COc1ccc(CCn2cnc3c([nH]c4ccccc43)c2=O)cc1	11	96*	35*	34*
Cc1ccc(S(=O)(=O)c2cnc3ccccc3c2N2CCCCCC2)cc1	-4	14	-2	4
Cc1ccc(N2CCN(C(=O)CSc3cc(=O)n(C)c4ccccc34)CC2C)cc1 (stereo not drawn)	-10	-16	-7	-12
Cc1cc(N2CCN(c3ncccn3)CC2)nc2ccc(NC(=O)Cn3nc([N+](=O)[O-])c(Br)c3C)cc12	44*	68*	42*	64*
CC1CCC/C=C/C=C/C(O)CC(O)C/C=C\C=C\C(O[C@@H]2O[C@H](COC(=O)CCC(=O)O)[C@@H](O)C(O)[C@H]2O)C/C=C/C=C\C(=O)O1 (stereo partly drawn)	-6	-73	-12	-46
COC(=O)c1ccc(NC(=O)/C=C/c2ccc(F)cc2)cc1	14	90*	96*	86*
COc1ccc(C2C(C(=O)Nc3ccccc3OC)=C(C)Nc3nnnn32)cc1Br (stereo not drawn)	4	13	3	74*
CCc1nc2ccc(C(=O)NCc3ccc(OC)cc3)cc2nc1CC	2	-7	11	12
O=C1NC2(CCCc3ccccc32)C(=O)N1Cc1ccccc1 (stereo not drawn)	-9	15	-3	-2
CC(=O)c1cccc(NC(=O)c2ccc(-c3csc(C)n3)cc2)c1	-6	-50	21	53*
CCC(=O)N1CCc2cc(S(=O)(=O)NCCC(=O)N3CCC(Cc4ccccc4)CC3)ccc21	-22	8	1	-3
CN1CC[C@@]2(C(=O)N3CCOCC3)CCN(C(=O)c3ccc(Cl)cc3)CC[C@@H]12	-9	-3	-7	-16
CSc1cccc(NC2c3ccccc3C(=O)N2c2cccnc2)c1 (stereo not drawn)	8	17	21	1
COc1ccccc1-c1nc(-c2nnn(Cc3cccc(F)c3)c2C)no1	10	22	56*	14
CN1CCN(Cc2cccnc2)C(=O)C12CCN(c1ncccn1)CC2	-22	-112	-44	-77
O=C(NCC(c1cccnc1)N1CCc2ccccc2C1)C(=O)Nc1ccc2c(c1)OCO2 (stereo not drawn)	0	-6	-6	75*
CN1CCCC12CCCN(C(=O)c1ccc(Cl)cc1)C2 (stereo not drawn)	-8	-3	-11	-4
SMILES	OTUD3 inh	USP30 inh	USP28 block	USP17 block
O=C(NC1CCCC1)c1ccc2noc(-c3ccc(Cl)cc3)c2c1	-6	-36	-11	39*
CCOc1ccccc1C(=O)Nc1c(C)nc2ccccn2c1=O	3	-10	0	6
CCOc1ccc(CNc2nc3ccc(C)cc3n3cnnc23)cc1OC	-3	0	0	0
C=C[C@@]1(C)CC[C@@]2(C)[C@@H](CC[C@]3(C)C(C)=C(O)C(=O)C[C@H]23)C1	24	37*	12	43*
O=C(Nc1ccc(-n2ccc(C(F)(F)F)n2)cc1)Nc1ccc2c(c1)CCO2	16	32*	41*	12
COc1cccc(NC(=O)CC2Sc3ccccc3NC2=O)c1 (stereo not drawn)	13	39*	17	32*
O=C(CCc1nnc2ccc(N3CCOCC3)nn12)NCc1ccco1	6	17	5	0
O=C(COc1ccccc1-c1nnc(-c2ccccc2)o1)NCc1ccccc1F	0	-2	-9	5
Cc1ccc(S(=O)(=O)N2CCC(c3c(C)[nH]c4ccccc34)CC2)cc1	0	-28	3	10
COc1ccc(C(=O)Nc2ccc3c(c2)Sc2ncccc2C(=O)N3C)cn1	-3	-35	65*	7
CC(=O)N1CCCN(C2=NS(=O)(=O)C(c3ccccc3)=C2C)CC1	-75	-349	-95	-142
Cc1ccccc1NC(=O)Nc1cccc(-c2nnc(-c3ccccc3)o2)c1	10	4	4	3
CCn1c(CN2CCc3ccccc3C2)nc2cc(S(=O)(=O)N(C)C)ccc21	-7	-42	5	34*
O=C(NCc1ccc2c(c1)OCO2)c1nc(-n2cnnc2)ccc1Br	11	39*	10	35*
Cc1cc(=O)n(C)c2c(O)c3c(cc12)c(C)cc(=O)n3C	57*	4	70*	77*
CC(C)Cc1nc2sc3c(SCC(N)=O)ncnc3c2c2c1CCC2	5	/	/	-3
Cn1c(COc2ccccc2)nnc1SCC(=O)Nc1ccc(N2CCOCC2)cc1	14	31*	58*	22
N#Cc1c(N)nc2c(c1-c1ccccc1)CCc1ccccc1-2	-10	-3	16	-2
Cc1cn[nH]c1CC1CCCN(C(=O)c2cc3ccccc3[nH]2)C1 (stereo not drawn)	5	1	6	-9
CC(CCc1ccccc1)NC(=O)CSc1ncnc2nc[nH]c12 (stereo not drawn)	2	/	/	0
COc1cccc(CNS(=O)(=O)c2ccc3[nH]c(=O)[nH]c3c2)c1	18	-4	18	8
CC1(C)C(O)CCC2(C)C1CCC1(C)C2C(=O)C=C2[C@@H]3C[C@@](C)(C(=O)O)CCC3(C)CC[C@]21C (stereo partly drawn)	23	49*	29	46*
O=c1cc(C2CCN(Cc3ccccc3)CC2)nc(-c2cccnc2)[nH]1	-8	-10	-13	-8
CN1C(=O)COc2cc(-c3noc(C(=O)NCc4ccccc4)n3)ccc21	15	19	7	44*
CC(C)(C)OC(=O)N1CCC[C@H]1C(=O)N1CCC(C(=O)N[C@H](CC(N)=O)C(=O)O)(c2ccccc2)CC1	0	4	1	8
O=C(NCc1cccnc1)c1c2c(NCC3CC3)ncnc2n2ccccc12	-25	-108	-30	31*
CCn1c(=O)c(=O)[nH]c2cc(C(=O)Nc3cccc(-c4csc(C)n4)c3)ccc21	-3	-14	75*	58*
